PI5P4Ka inh: qHTS for Inhibitors of phosphatidylinositol 5-phosphate 4-kinase (PI5P4K) | Phosphatidylinositol 5-phosphate 4-kinase type-2 alpha (Homo sapiens), P48426 | 330,000 tested, 1.2% active | max response, % | PI5P4Kalpha enzyme, ADP-Glo luminescence, 60 min; hits give low values; active means max response of -50% or lower; inconclusive means between -30% and -50%; inactive means -30% or higher; further: value at the top dose of about 77 µM
Target sequence (P48426 whole entry, looked up): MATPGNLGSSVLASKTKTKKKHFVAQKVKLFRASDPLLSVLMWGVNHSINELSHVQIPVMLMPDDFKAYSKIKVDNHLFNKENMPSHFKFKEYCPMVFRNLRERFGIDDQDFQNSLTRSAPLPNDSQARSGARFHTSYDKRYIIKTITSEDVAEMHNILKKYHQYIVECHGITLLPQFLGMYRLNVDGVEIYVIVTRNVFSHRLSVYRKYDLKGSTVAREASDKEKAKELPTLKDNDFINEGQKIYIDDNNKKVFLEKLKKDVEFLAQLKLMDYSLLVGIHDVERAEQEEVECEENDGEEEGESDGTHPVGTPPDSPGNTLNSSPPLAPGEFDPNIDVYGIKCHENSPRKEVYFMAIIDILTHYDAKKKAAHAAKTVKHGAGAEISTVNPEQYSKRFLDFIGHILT
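Controls without substrate or without enzyme flank wells where PI5P4Kalpha converts substrate using 5 microM ATP (final). Incubation lasts 60 minutes at room temperature; ADP formed is read by ADP-Glo luminescence.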
WRN inhibitor: qHTS for Inhibitors of WRN Helicase. AID 651768, 2012. Bifunctional 3'-5' exonuclease/ATP-dependent helicase WRN (Homo sapiens), Q14191. WRN helicase unwinding, fluorescent forked duplex, kinetic. Potency, µM (doses to about 114 µM), for the others: at the highest dose activity change, negative = inhibition, most hits filed as inhibitors. 360,000 tested, 0.46% active; further: potency means the concentration at half of the fitted maximal effect; nearly all actives have a fitted effect of over 55% in size
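Fluorescence dequenching readout, ex 525 nm/em 598 nm, kinetic mode: forked duplex DNA (100 nM final) with adjacent fluorophore and quencher unwound by WRN (20 nM final) with 2 mM ATP. Compound preincubation 15 min, room temperature.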
PLK1 PBD inh: qHTS for Inhibitors of PLK1-PDB (polo-like kinase 1 - polo-box domain): Primary Screen | Serine/threonine-protein kinase PLK1 (Homo sapiens), P53350 | Plk1 PBD binding of FITC phosphopeptide, fluorescence polarization | Potency, µM, for inactives: max response, negative = inhibition, most hits filed as inhibitors | 360,000 tested, 2.8% active | AID 720504, 2013; further: potency means the concentration at half of the fitted maximal effect; series mostly up to about 57 µM; nearly all actives have a fitted effect of over 65% in size
USP2a block: qHTS Assay for Inhibitors of Ubiquitin-specific Protease USP2a Using CHOP2 as the Reporter; Ubiquitin carboxyl-terminal hydrolase 2 (Homo sapiens), O75604; 330,000 tested, 0.01% active; Potency, µM (top dose mostly 38.3 µM), without a hit: at the highest dose activity change, negative = inhibition, hits mostly inhibitors; USP2 core, Ub-CHOP2 coupled fluorogenic reporter, 485/531;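 further: potency means the concentration at half of the fitted maximal effect; plate controls were DMSO wells for no effect and full inhibition by NEM control for full effect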
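Cell-free coupled assay: 10nM USP2 core preincubated 30min RT with compound in Tris-HCl pH 8.0/CaCl2/CHAPS buffer, then 25nM Ub-CHOP2 and 25nM reporter substrate; fluorescence (Ex 485/Em 531) read after 60min RT, normalized to NEM inhibition, concentration-response curves fitted.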
USP1-UAF1 inh: Inhibitors of USP1/UAF1: Primary Screen; AID 743255, 2014; Potency, µM (top dose mostly 57.1 µM), without a hit: top-dose activity change, negative = inhibition, usual class: inhibitors; 390,000 tested, 0.23% active; Ubiquitin carboxyl-terminal hydrolase 1 (Homo sapiens), O94782; recombinant USP1/UAF1, Ub-Rhodamine cleavage fluorescence; further: potency means the concentration at half of the fitted maximal effect; nearly all actives have a fitted effect of over 60% in size
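USP1/UAF1 complex (1 nM) preincubated 15 min at room temperature with compound, then Ub-Rho substrate (150 nM final) added. Kinetic fluorescence at 480/540 nm over 6 reads at 60 s intervals; 50 mM HEPES pH 7.8, 0.5 mM EDTA, 0.1 mg/ml BSA, 1 mM TCEP, 0.01% Tween-20.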
* marks the source's active call; other numbers are inactive results; ? = inconclusive; / = no result given; [ ] = dose if it differs, or a comment. In the library only some 3.3% were active in any assay of this set; here they are far more common. Unless noted, the call rests on the fitted dose curve; in most records, active means well fitted curve in the direction sought with a large enough effect; inconclusive means small, poorly fitted or top-dose-only effect, or another doubt; inactive means no such curve, though single readings can be large; an effect the other way counts as inactive or inconclusive. Unless noted, on the % scale 0 is the no-effect control and ±100 the full control effect.

SMILES	PI5P4Ka inh	WRN inhibitor	PLK1 PBD inh	USP2a block	USP1-UAF1 inh
CC1(OC(=O)c2cccs2)C(=O)C=C2C=C3CCCN3C=C2C1=O (centres undefined)	-60*	?	?	-7%	?
N#C/C(=C(/O)c1ccccc1F)c1nc2cc(C(F)(F)F)ccc2s1	-26	-13%	27µM*	2%	?
COc1c(C)cccc1C(=O)Nc1cccc2ccc(C)nc12	/	/	/	/	-21%
CC[C@@]1(O)C(=O)OCc2c1cc1n(c2=O)Cc2cc3c(CN(C)C)c(O)ccc3nc2-1	-1	-7%[11.6 µM]	6µM*	/	25µM*
O=C(NC(=S)Nc1cc(S(=O)(=O)N2CCOCC2)ccc1N1CCOCC1)c1ccco1	1	3%	-9%	10%	-16%
CC(=O)Nc1ccc(C=NNc2ccc([N+](=O)[O-])cc2S(=O)(=O)Nc2ccccc2C(=O)O)cc1	-64*	-30%	?	-5%	-18%
Cc1cccc(N2CCN(C(=O)c3oc(=O)c4ccccc4c3-c3ccccc3)CC2C)c1 (centres undefined)	/	/	/	/	-31%
CCn1nccc1C(=O)Nc1ccccc1OC	-1	0%	10%	1%	0%
O=c1cc(O)c2sc(Nc3ccc(F)c(Cl)c3)nc2[nH]1	-69*	?	-4%	-3%	?
CC(=O)N1CC(C)Sc2ccc(S(=O)(=O)NC3CCCCC3C)cc21 (centres undefined)	-23	0%	30µM*	1%	-18%
Oc1c(Br)cc(/C=N/NC(=S)NCc2ccco2)cc1Br	-74*	-19%	?	3%	-20%
COC(=O)c1cc(C#N)c(SCc2ccccc2)nc1C	1	-10%	2%	0%	-10%
CSc1cccc(NC(=O)COc2ccccc2)c1	-23	2%	3µM*	2%	-28%
CC(C)(C)NC(=O)C[C@H]1C[C@H](C(=O)N2CCOCC2)[C@@]2(C)c3[nH]c4cc(-c5ccco5)ccc4c3CCN2C1=O	-4	2%	-5%	-5%	?
CCOc1ccc(-n2nc3ccc(NC(=O)c4ccc(-c5cccc(Cl)c5)o4)cc3n2)cc1	/	/	/	/	7%
O=S(=O)(c1ccccc1)N(F)S(=O)(=O)c1ccccc1	-11	-1%	27µM*	-1%	-10%
CC(C)(C)c1ccc(-n2nc(C(N)=O)c(O)cc2=O)cc1	-14	2%[57.1 µM]	4.7µM*	-1%	-9%
COc1ccc(NC(=O)N2CCN(S(C)(=O)=O)CC2)cc1	-15	1%	27µM*	1%	-16%
CCC(=O)NC(=S)Nc1ccc(S(=O)(=O)N2CCN(C)CC2)cc1	-4	1%	-1%	3%	-18%
CC(=O)c1ccc(NC(=O)c2cnc(N3CCCC3)nc2C)cc1	/	/	/	/	-22%
Cc1ccc(NC(=O)CSc2ncc(S(=O)(=O)c3ccccc3)c(=O)[nH]2)cc1C	-17	-14%	-18%	2%	-19%
CC(Cl)C(=O)NNC(=O)CNS(=O)(=O)c1ccccc1 (centres undefined)	-18	-3%	27µM*	1%	-19%
COc1ccccc1N1CCN(C(=O)Cn2c(=O)nc(-c3ccccc3)c3ccccc32)CC1	/	/	/	/	-8%
Cc1ccccc1CNC(=O)c1ccc(CS(=O)Cc2ccc(Cl)cc2)o1 (centres undefined)	/	/	/	/	-2%
CCCCN1C(=O)C2Cc3c([nH]c4ccccc34)CN2C1=S (centres undefined)	1	-6%	-12%	0%	25µM*
SMILES	PI5P4Ka inh	WRN inhibitor	PLK1 PBD inh	USP2a block	USP1-UAF1 inh
NC(N)=NS(=O)(=O)c1ccc(NC(=S)NC(=O)c2ccc3c(c2)OCO3)cc1	-20	1%	24µM*	1%	-14%
COc1ccc(NC(=S)NC(=O)c2ccccc2Cl)cc1	-1	4%	27µM*	-6%	-25%
O=C(NC(=S)Nc1ccc(S(=O)(=O)Nc2nccs2)cc1)c1ccccc1F	-18	-5%	15µM*	13%	-17%
Cc1ccccc1N/C(=N/S(=O)(=O)c1ccccc1)c1ccc(F)cc1	0	-4%	38µM*	1%	-4%
O=C(NC(=S)NCCC1=CCCCC1)c1ccccc1Br	-54*	-18%	?	-3%	-25%
CCO/C=C1/C(=O)N(CC)c2ccccc21	7	11%	15µM*	-1%	-8%
COc1cc(OC)cc(C(=O)Nc2ccc([N+](=O)[O-])cn2)c1	-13	-14%	27µM*	3%	-17%
O=[N+]([O-])c1ccc(C(=S)N2CCN(Cc3ccccc3)CC2)cc1	-7	0%	-12%	1%	-18%
COc1ccccc1CNS(=O)(=O)N(C)C	-18	-29%	21µM*	0%	-2%
Cc1ccc2c(c1)c1c(c(=O)n(-c3cccc(Cl)c3)c(=O)n1CC(=O)Nc1c(C)cccc1C)n2C	/	/	/	/	-20%
CC(=O)N1CCc2c(sc3c2c(=O)n(-c2ccccc2)c(=O)n3CC(=O)c2ccc(F)cc2)C1	/	/	/	/	-21%
CC(C)=NNc1nc(-c2ccccc2)c(C)s1	-3	-6%	21µM*	2%	-7%
CCCNC(=O)c1nc(C)n(-c2cc(Cl)ccc2Cl)n1	-2	10%	21µM*	-1%	?
CN(C(=O)CSc1ccc2c(c1)OCCO2)c1ccccc1	-10	18%	?	-2%	-14%
Cn1c(-c2ccc(Br)o2)nc2ccccc21	-25	-6%	-10%	3%	-4%
CC(=O)Nc1ccc(NS(=O)(=O)c2c(C(=O)N3CCC(C)CC3)c(C)n(C)c2C)cc1	/	/	/	/	-22%
COc1cccc(CNC(=O)c2ccc(-n3c(C)cc4c3CCCC4)cc2)c1	/	/	/	/	-6%
Cn1cc(P(=S)(N2CCOCC2)N2CCOCC2)cc1P(=O)(N1CCOCC1)N1CCOCC1	-26	-14%	13µM*	-1%	-14%
CC(=O)C(Sc1nc(N(C)C)nc(N(C)C)n1)C(=O)Nc1ccccc1 (centres undefined)	0	-20%	-19%	2%	-19%
CCN(C(=O)CSc1nc2cc(C(=O)O)ccc2c(=O)n1Cc1ccccc1)c1ccccc1	-53*	-1%	-15%	2%	-10%
COc1ccccc1NC(=O)c1cc2ccccc2o/c1=N\O	-2	100µM*	?	-1%	-5%
Clc1ccc2c(N/N=C/c3ccccc3Br)ccnc2c1	-27	?	4%	2%	-17%
Cc1c(Cl)cccc1NC(=O)CCn1nc(C)c2c(C)n(-c3ccccc3)nc2c1=O	/	/	/	/	13%

Bioassay records deposited in PubChem BioAssay by National Center for Advancing Translational Sciences (NCATS).
